# “And” between values parts separate entries of the source, which are not always exact repeats. Identical values can stand only once. Some compounds were tested as several samples or in several runs, with calls that do not always agree. The source made the active and inactive calls. Rule for the calls: active = hit-call score of the fitted dose curve at least 0.9, where 1 is the maximum; inactive = score below 0.9.
# Assay: BSK_SAg_Proliferation: Cell Proliferation Assessment in the BioMAP Diversity Plus: SAg Assay (AID 2283095)
# Details: primary human HUVEC with PBMC
# Protocol: BSK_SAg is a cell-based, multiplexed-readout assay that uses umbilical vein endothelium and peripheral blood mononuclear cells, a human vascular primary cell co-culture, with measurements taken at 24 hours after chemical dosing in a 96-well plate.BSK_SAg_Proliferation is an assay component in the BSK_SAg assay. It measures protein content, a form of viability reporter, as detected with absorbance signals by Sulforhodamine staining technology. Data from the assay component BSK_SAg_Proliferation was analyzed into 1 assay endpoint. This assay endpoint, BSK_SAg_Proliferation, was analyzed with bidirectional fitting relative to DMSO as the negative control and baseline of activity. Using a type of viability reporter, measures of total protein for gain or loss-of-signal activity can be used to understand the viability at the cellular-level. Furthermore, this assay endpoint can be referred to as a secondary readout, because this assay has produced multiple assay endpoints where this one serves a viability function. To generalize the intended target to other relatable targets, this assay endpoint is annotated to the cell cycle intended target family, where the subfamily is proliferation.
# The levels of cell surface (or secreted, indicated by the prefix "s") biomarker endpoints were measured by ELISA. Overt cytotoxicity to cells in confluent adherent cultures (all systems other than the BT system) was assessed by measuring total protein levels using sulforhodamine B (SRB) staining in parallel cultures at the time of biomarker measurements, indicated as SRB endpoints. For proliferation assays for adherent cell types, individual cell types are cultured at sub-confluence and relative cell numbers quantified by SRB staining at time points optimized for each system (48 h: 3C and CASM3C systems; 72 h: BT and HDF3CGF systems; 96 h: SAg system). SRB was performed by staining cells with 0.1% SRB after fixation with 10% TCA and reading wells at 560 nm.Viability and proliferation of PBMC (T cells) was quantified by Alamar Blue reduction for the SAg and BT systems. For PBMC viability (referred to as PBMC Cytotoxicity within the assay endpoint names), cells were plated (75,000/well in a 96-well plate) and then chemical samples added for 1 h before addition of activators, SEB and TSST-1 (20 ng/mL final concentration each). Cells were incubated for 90 h. Then, Alamar Blue (20 uL/well) (Invitrogen, Cat DAL1100) was added for 6 h, and the plates were read with a fluorescence microplate reader at 546/580 nm (excitation/emission). For PBMC proliferation, cells were plated and activated as above but incubated for only 16 h prior to addition of Alamar Blue. Plates were read after 6 h.
SMILES,AC50,outcome
CCCCC(CC)COC(=O)/C=C\C(=O)OCC(CC)CCCC (stereo not given),20 µM (active),–
BrC1CCC(Br)C(Br)CCC(Br)C(Br)CCC1Br (stereo not given),4.63 µM (active),–
C[C@H]1C[C@@H]2[C@H]([C@@H](O)C[C@@]3(C)[C@H]2CC[C@]3(O)C(=O)CO)[C@@]2(C)C=CC(=O)C=C12,2.49 µM (active) and 6.67 µM (active),–
CCCCCCCCCCCCCCCCCC(=O)OCC(CC)CCCC (stereo not given),–,inactive
CC(=O)O[C@]1(C(C)=O)CC[C@H]2[C@@H]3C[C@H](C)C4=CC(=O)CC[C@]4(C)[C@H]3CC[C@@]21C,–,inactive
CCCCCCCCCC=O,–,inactive
COC(=O)c1ccc(C)cc1,–,inactive
CNC[C@H](O)c1cccc(O)c1,–,inactive
Nc1cc([N+](=O)[O-])ccc1O,–,inactive
COc1cc(C=O)ccc1OC(=O)C(C)C,–,inactive
Cc1ccc(O)c(C(C)(C)C)c1,32 µM (active),–
O=C(O)C[C@H](O)C[C@H](O)/C=C/c1c(C2CC2)nc2ccccc2c1-c1ccc(F)cc1,0.756 µM (active),–
CC(=O)OCCC(C)CC(C)(C)C (stereo not given),1.85 µM (active),inactive
CCC(=O)OCc1ccccc1,–,inactive
CCCCCCCCC=O,–,inactive
C=C(C)C(=O)O[C@H]1C[C@@H]2CC[C@@]1(C)C2(C)C,30.7 µM (active),–
O=C=NC1CCC(CC2CCC(N=C=O)CC2)CC1 (stereo not given),33.5 µM (active),–
O=C1CCCCCCCCCCCCCCO1,10.3 µM (active),–
CC(C)c1ccc(C(C)C)cc1,–,inactive
O=C(O)c1ccc([N+](=O)[O-])cc1,–,inactive

SMILES,AC50,outcome
OC1OC[C@@H](O)[C@H](O)[C@H]1O (stereo not given in full),–,inactive
CC(=O)[C@H]1CC[C@H]2[C@@H]3CC=C4C[C@@H](O)CC[C@]4(C)[C@H]3CC[C@]12C,–,inactive
NCCNCCN,–,inactive
CC1COc2ccccc2N1C(=O)C(Cl)Cl (stereo not given),–,inactive
CCCCC(CC)COCCC#N (stereo not given),–,inactive
Cc1ccc(Nc2ccc(O)c3c2C(=O)c2ccccc2C3=O)cc1,–,inactive
Cc1cc(C2(c3cc(C)c(O)cc3C)OS(=O)(=O)c3ccccc32)c(C)cc1O,–,inactive
O=P(c1ccccc1)(c1ccccc1)c1ccccc1,–,inactive
CC(=O)Nc1ccccc1O,–,inactive
C=C[Si](OCC)(OCC)OCC,–,inactive
Nc1cc([N+](=O)[O-])ccc1Cl,–,inactive
C=CCOC(=O)CCC1CCCCC1,–,inactive
CC1CCC(C(C)CS)CC1S (stereo not given),–,inactive
c1ccc2c(c1)c1cccc3ccc4cccc2c4c31,–,inactive
c1ccc2sc(SN(C3CCCCC3)C3CCCCC3)nc2c1,11.4 µM (active),–
O=C1OC2(c3cc(Br)c(O)c(Br)c3Oc3c2cc(Br)c(O)c3Br)c2c(Cl)c(Cl)c(Cl)c(Cl)c21,21.3 µM (active),–
CC(C)(COC(=O)c1ccccc1)COC(=O)c1ccccc1,20 µM (active),–
CN(CCOc1ccc(CC2SC(=O)NC2=O)cc1)c1ccccn1 (stereo not given),20 µM (active),–
O=C(O)c1cn(-c2ccc(F)cc2)c2cc(N3CCNCC3)c(F)cc2c1=O,–,inactive

# From PubChem BioAssay (EPA / NIEHS)
